A selection: hits, their analogues and other compounds. The true share with any hit is near 4.6%.
TRHR ag = activates the human TRH receptor; P34981; 0.18% of 360,000 active; activation, % at 2 µM; TRHR cells, calcium flux fluo-8, FDSS agonist mode; note: 0% is about no effect
Target sequence (P34981 whole entry, looked up): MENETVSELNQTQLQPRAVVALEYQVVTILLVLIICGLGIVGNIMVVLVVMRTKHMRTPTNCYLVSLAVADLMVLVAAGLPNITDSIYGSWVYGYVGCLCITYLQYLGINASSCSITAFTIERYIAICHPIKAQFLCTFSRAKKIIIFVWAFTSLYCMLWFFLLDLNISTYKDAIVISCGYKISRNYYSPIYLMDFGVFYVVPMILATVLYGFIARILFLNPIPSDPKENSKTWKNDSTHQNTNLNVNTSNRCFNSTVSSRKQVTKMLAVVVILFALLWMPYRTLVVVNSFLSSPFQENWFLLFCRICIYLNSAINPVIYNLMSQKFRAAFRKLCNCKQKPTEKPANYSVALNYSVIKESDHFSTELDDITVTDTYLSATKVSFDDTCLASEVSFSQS
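Steps: seed TRHR cells overnight; add fluo-8 no-wash Ca dye, RT 30 min–1.5 h; record 10 s baseline; pin-transfer compounds; monitor fluorescence 1 cycle/s for the agonist window. Calcium increases flag candidate agonists.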
TRHR PAM = allosteric enhancers of human TRH receptor; TRHR cells, fluo-8 calcium fluorescence, EC20 TRH enhancement; enhancement, % at 2 µM; 0.66% of 360,000 active; AID 493056; in the data active = enhancement above about 30%; note: 0% is about no effect
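Enhancer read-out: after compound pinning and an initial kinetic agonist-mode read, an EC20 of TRH (10 nM final) was injected and fluo-8 calcium signal (Ex 480/Em 530) followed at 1 s/cycle for 100 cycles in TRHR-expressing cells.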
D1 ag = human D1 receptor agonism | HEK293 T-REx D1 cells, calcium flux, agonist mode | 1% of 360,000 active | activation, % at 2 µM; note: 0% is about no effect
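Tetracycline-induced HEK293 TREx D1 cells, force-coupled to calcium signalling, were dye-loaded with a no-wash calcium kit. Compound was pin-added after a 10 s baseline. Fluorescence was read kinetically at 1 cycle/s for 180 s, with calcium rises flagged as agonism.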
D1 PAM = enhances dopamine response at the human D1 receptor; AID 504651; P21728; HEK293 TREx D1 cells, calcium flux, dopamine EC20 potentiation; 0.036% of 360,000 active; potentiation, % at 10 µM; in the data active = potentiation above about 30%; note: 0% is about no effect
D1 antagonist = human D1 dopamine receptor antagonism; 3.2% of 360,000 active; P21728; AID 504652; HEK293 TREx D1 cells, calcium flux, dopamine EC80; stronger effect = lower value; activity change, negative = inhibition, % at 10 µM; in the data active = activity change below about -30%; note: % is set by controls: 0 for no effect and ±100 for the full control effect
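Tetracycline-induced HEK293 T-REx cells with force-coupled D1 receptor were loaded with a no-wash calcium dye. Compound was added after a 10 s baseline and read kinetically for 180 s; EC80 dopamine was then added and calcium flux followed another 180 s.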
Active calls of the source: *; . = no result shown; ! = not confirmed by another sample. Cut-off read from the data, not from the text of the source, unless noted: active = activation above about 30%; inactive = the rest.

SMILES	TRHR ag	TRHR PAM	D1 ag	D1 PAM	D1 antagonist
O=C(Nc1ccccc1C(F)(F)F)N1CCC(CN2CCc3ccccc3C2)CC1	0	1	30*	6	-6
O=C(NCCC1=CCCCC1)C1CCN(C(=O)N2CCOc3ccccc32)CC1	0	3	1	0	-2
COc1ccccc1OCCSc1nc(N)cc(N)n1	0	3	0	-9	-84*
COc1ccc(NC(=O)C2CCN(S(=O)(=O)c3c(C)noc3/C=C/N(C)C)CC2)cc1	0	-5	1	-2	-34*
CC(C)Cn1c(CN2CCN(c3cccc(Cl)c3)CC2)nc2c1c(=O)[nH]c(=O)n2C	-2	6	25	-3	-21
O=C(Nc1cccc(C(=O)OCc2cc(=O)n3ccsc3n2)c1)c1ccc(F)cc1	-1	2	1	1	18
O=C1CCCC2=C1C(c1ccc(O)c(O)c1)c1c(ccc3ncccc13)N2 (configuration not stated)	-1	5	1	-1	32
NS(=O)(=O)c1ccc(CCNCc2cc(Br)ccc2OCc2ccccc2)cc1	0	-3	34*	-1	-34*
COc1ccc(N2CC(NC(=O)COc3ccc(F)cc3)CC2=O)cc1OC (configuration not stated)	0	-1	86*	3	.
CC(=O)c1sc2nc(-c3cccs3)ccc2c1N	-1	-5	11	-2	1
CC1SC(C)C(=O)N(CC(=O)NCc2ccc(F)cc2)C1=O (configuration not stated)	0	39*	0	-1	8
CCOC(=O)c1c(-c2ccc(OC)cc2)csc1/N=C/C1=C(O)CCCC1=O	10	27	37*	-8	-11
Cc1ccc(Nc2nc(-c3cccnc3)cs2)cc1Cl	1	-1	6	-5	-4
CCCCCOc1ccc(/C=C/C(=O)Nc2sc(C(C)=O)c(C)c2C(=O)OCC)cc1OC	0	6	-1	-1	7
Cc1ccc(-n2ncc3c(NCC(C)C)ncnc32)c(C)c1	1	-1	-1	-1	-32*
CCOC(=O)N1CCC(NC(=O)c2ccc3c(c2)N(Cc2ccccc2)C(=O)c2ccccc2S3=O)CC1 (configuration not stated)	-1	6	4	-3	6
CCOC(=O)C1CCN(C(=O)c2ccc(CNS(=O)(=O)c3ccc(C)cc3)cc2)CC1	-1	4	0	-4	-37*
Fc1ccccc1Nc1n[nH]c(=S)s1	0	0	3	2	-13
O=C(NC1CCCCC1)C1CCN(S(=O)(=O)c2cccc3cccnc23)CC1	0	-2	3	-9	-65*
Cc1ccc(CNc2nc(-c3ccco3)nn2C(=O)c2ccccc2[N+](=O)[O-])cc1	-2	37*	7	-2	-62*
O=c1c2ccccc2[nH]c(=S)n1CCCN1CCN(c2ccccc2)CC1	0	1	1	-10	-58*
COc1ccccc1CNC(=O)CN1C(=O)NC2(CCCc3ccccc32)C1=O (configuration not stated)	0	-6	2	-11	-38*
CCc1nn(CC(=O)Nc2cccc(C(C)=O)c2)c(=O)c2cc3sccc3n12	0	9	0	-3	8
CC(=O)OCc1c(C(F)(F)F)nn(C)c1Oc1cccc(C(F)(F)F)c1	0	15	18	-12	-35*
CC(OC(=O)C1CCN(c2ccc(C(F)(F)F)cn2)CC1)C(=O)c1ccccc1 (configuration not stated)	-1	6	21	-5	-32*
SMILES	TRHR ag	TRHR PAM	D1 ag	D1 PAM	D1 antagonist
CC(=O)c1ccc(NC(=O)CSc2nnc(-c3ccncc3)n2-c2ccccc2)cc1	0	0	1	-2	-2
O=c1c2oc3ccccc3c2n(Cc2cccc(Cl)c2)c(=O)n1Cc1ccco1	-1	8	7	-1	-5
Cc1ccc(CNC(=O)c2nnc(Cc3cccc(F)c3)o2)cc1	1	0	13	0	2
c1ccc(-c2nc(N3CCOCC3)c3ccccc3n2)nc1	0	-1	1	-6	-34*
CC(NCC(O)COc1ccc2ccccc2c1)c1ccccc1 (configuration not stated)	2	15	42*	1	2
Cc1cc(CSc2ccccc2)ccc1NC(=O)c1ccc(CN2CCOCC2)cc1	2	-6	30	1	-31*
CCN(CC)CCCNc1ncnc2c1cnn2-c1ccc(C)c(C)c1	1	-2	13	-2	-14
O=C1S/C(=C\c2ccc(N3CCOCC3)o2)C(=O)N1Cc1ccc(F)cc1	22	-5	42*	-6	9
Cc1ccc(CSCC(=O)N(C)CC(=O)Nc2ccccc2Cl)cc1	0	-2	1	-5	-33*
COc1ccc(-c2cc(C(F)F)n3ncc(C(=O)Nc4c(C)n(C)n(-c5ccccc5)c4=O)c3n2)cc1	-2	-3	3	-3	-13
Cn1c(COc2ccccc2O)[n+](C)c2ccccc21	0	3	0	-2	8
COc1cccc(CNC(=O)Cn2c(C)c3cnn(-c4ccccc4)c(=O)c3c2C)c1	0	0	1	-1	5
COc1cc(NC(=O)CCc2c(C)nc3c(-c4ccc(F)cc4)c(C)nn3c2C)cc(OC)c1OC	0	4	0	-8	-41*
COc1ccc(-c2cc3nc(C)cc(N)n3n2)cc1	0	30*	1	-3	-5
CCOC(=O)COc1ccc(C)cc1C(=O)c1ccn2nc(-c3ccc(C)cc3)cc2n1	-1	3	-1	-5	-13
C=CCn1cc([N+](=O)[O-])nc1C	0	19	1	-3	-31*
Cc1ccccc1C(=O)N/N=C/c1cccc2ccccc12	0	4	0	5	-89*
O=C1CCN(CCc2ccccc2)CCN1CCSc1ccc(Br)cc1	0	-3	9	-7	-22
O=C(Cn1c(=O)oc2cc(S(=O)(=O)N3CCCC3)ccc21)N1CCc2ccccc2C1	0	-11	6	.	-1
CCN(CC)CCCNC(=O)c1ccc2c(c1)N(Cc1c(F)cccc1Cl)C(=O)c1ccccc1S2	17	-8	45*	2	-8
COc1ccc(C(=O)NCCN2C(=O)S/C(=C\c3cccnc3)C2=O)c(OC)c1OC	0	6	2	-3	16
CN(C)c1cccc(C(=O)N/C=C/n2cnc3cc(C(F)(F)F)ccc32)c1	0	-7	0	5	-39*
Cc1cc(C(=O)COc2cccc3cccnc23)c(C)n1C	-1	6	-5	0	1
